Screening results: PubChem BioAssay, National Center for Advancing Translational Sciences (NCATS)
D2 antagonist = antagonists of human D2 dopamine receptor; AID 485344; HEK293 TREx D2 cells, calcium flux, dopamine EC80; P14416; inhibition, % at 10 µM; hit rate 2% among 340,000; in the data active means inhibition above about 30%; inactive means below that, where a call was filed; further: 0% is about no effect
Target sequence (P14416 whole entry, looked up): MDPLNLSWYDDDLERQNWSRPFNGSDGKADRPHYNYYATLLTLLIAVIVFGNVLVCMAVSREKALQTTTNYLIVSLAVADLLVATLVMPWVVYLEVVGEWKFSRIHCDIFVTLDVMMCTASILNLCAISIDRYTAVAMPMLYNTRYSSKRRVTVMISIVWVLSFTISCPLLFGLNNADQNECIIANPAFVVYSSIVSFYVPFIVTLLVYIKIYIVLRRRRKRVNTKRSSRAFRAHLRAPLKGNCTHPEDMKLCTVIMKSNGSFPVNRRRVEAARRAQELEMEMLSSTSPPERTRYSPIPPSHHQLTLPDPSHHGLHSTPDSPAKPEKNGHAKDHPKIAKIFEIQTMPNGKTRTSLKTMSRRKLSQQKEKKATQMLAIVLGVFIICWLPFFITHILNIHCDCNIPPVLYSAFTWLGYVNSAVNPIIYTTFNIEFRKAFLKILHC
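Compounds are added to dye-loaded, induced HEK293 T-REx cells coupled to calcium release via D2; after a 3 min kinetic read an EC80 dopamine stimulus is given and fluorescence is recorded for 3 more min.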
D2 PAM-1 = positively modulates the human D2 dopamine receptor allosterically | P14416 | HEK293 T-REx D2, calcium flux, EC20 dopamine potentiation | potentiation, % at 10 µM | hit rate 0.34% among 340,000;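 active means potentiation over 3 SD above the plate norm, cut at about 30% in these data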; further: 0% is about no effect
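Calcium flux readout, no-wash dye, 1 read/s. Inducible HEK293 Trex D2 line, overnight 30 C. Compound alone 180 s (agonist flags), then EC20 dopamine, another 180 s to score potentiation.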
D2 ag-1 = human D2 receptor agonism in beta-arrestin assay; activation, % (test concentration not listed); DiscoveRx PathHunter D2 beta-arrestin, luminescence, 90 min; 100% = 57 uM dopamine signal; AID 624465; hit rate 0.084% among 360,000; in the data active means activation above about 40%; inconclusive means between about 15% and that limit
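DiscoveRx PathHunter D2 beta-arrestin cells (2,100/well) attached overnight, then compound-stimulated 90 min at 37 C in HBSS/10 mM HEPES/0.1% Tween-20 buffer; beta-galactosidase complementation read by luminescence after 1 h at ambient temperature. Dopamine 57 uM final (EC100) as control.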
D2 PAM-2 = human D2 receptor positive allosteric modulation. P14416. DiscoveRx D2 beta-arrestin cells, luminescence, 90 min; 100% = 57 uM dopamine signal. potentiation, % (no concentration beside the values). hit rate 0.23% among 360,000. AID 624464; in the data active means potentiation above about 50%; inconclusive means mostly about 30% to 49%
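PathHunter beta-arrestin assay in DiscoveRx D2 cells. Compounds were added with an EC20 of dopamine (50 nM final) for 90 min at 37 deg C. Luminescence was read 1 h after detection reagent, with 57 uM dopamine as the EC100 control.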
D2 ag-2 = agonists of human D2 dopamine receptor | P14416 | HEK293 T-REx D2 cells, calcium flux agonist mode | activation, % at 2 µM | hit rate 0.53% among 340,000 | AID 485358;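 active means activation over 3 SD above normal in the single-dose calcium agonist read, cut at about 30% in these data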; further: 0% is about no effect
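In this primary screen, compounds producing a positive calcium signal within 180 s of addition to tetracycline-induced, force-coupled HEK293 Trex D2 cells are flagged; cells are dye-loaded with a no-wash calcium kit beforehand.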
* marks the source's active call; other numbers are inactive results; ? = inconclusive; . = not tested or not shown. An excerpt weighted towards active compounds, which were near 2.4% of everything screened.

SMILES	D2 antagonist	D2 PAM-1	D2 ag-1	D2 PAM-2	D2 ag-2
CS(=O)(=O)c1ccccc1C(=O)NC1CCCc2ccccc21 (stereo not drawn)	-6	37*	-1	-3	1
CCCc1cc(=O)[nH]c(SC(C)C(=O)N2c3ccccc3CC2C)n1 (stereo not drawn)	44*	-29	6	11	0
COc1cccc(OCC(=O)O)c1	3	40*	0	3	0
CCOc1cc(/C=C2\COc3ccccc3C2=O)cc(Br)c1OCC(=O)N(C)C	44*	-1	-1	-5	11
COc1ccc(Nc2ncc3c(n2)CCN(Cc2cccc(F)c2F)C3)c(OC)c1	.	7	.	.	2
Cc1noc(C)c1COC(=O)c1ccc(F)c(S(=O)(=O)N2CCOCC2)c1	-18	-14	7	-2	0
Cc1cc(NC(=O)CCC(=O)N(Cc2ccco2)C2(C(=O)NC3CCCC3)CCCCC2)no1	5	1	-9	-10	0
CC(OC(=O)c1cccnc1SCc1cc(=O)n2ccccc2n1)c1ccccn1 (stereo not drawn)	2	30*	3	-5	-1
CCOc1cc(/C=N/NC(=O)c2nnn(-c3nonc3N)c2C)ccc1OCc1ccc(F)cc1	-7	9	8	1	1
O=C(COC(=O)CSc1nnc(-c2ccc(Cl)cc2)o1)Nc1cc(Cl)ccc1Cl	5	-5	-3	-15	0
OC1(c2cccs2)CN(c2ccc(Br)cc2)C2=[N+]1CCCS2 (stereo not drawn)	2	-19	-4	-17	6
CCOc1ccc(C(=O)NCc2ccncc2)cc1OCC	34*	-24	-1	-41	1
CCCCOc1ccc(C(=O)Oc2cc(C)[nH]c(=O)c2[N+](=O)[O-])cc1	77*	-2	-6	-1	0
Nc1ccccc1Nc1cc(-c2cccc(Cl)c2)nn1-c1ccccc1	-5	6	?	68*	1
Cc1cc(C(F)(F)F)n(-c2nc(C(=O)O)cs2)n1	-3	-4	1	-4	0
Cc1ccc(-c2nnc(SCc3ccccc3C#N)o2)cc1	.	-3	.	.	0
Cc1ccccc1C(=O)O/N=C/c1c(N2CCOCC2)n(C)c2ccccc12	-6	-6	?	180*	1
CN(c1ccc(C(=O)Nc2ccc3c(c2)OCO3)cc1)S(C)(=O)=O	0	-3	-4	-13	0
O=C(O)C1CC=CCC1C(=O)NCCCCc1ccccc1 (stereo not drawn)	34*	0	1	-1	0
O=C(O)c1csc(-n2nc(-c3ccccc3)cc2C(F)(F)F)n1	48*	15	4	-10	0
COc1ccc(-c2c(C)[nH]n3c(=O)c(Cc4ccccc4)c(C)nc23)cc1	31*	-24	-3	-40	1
CCN(CC)CCNC(=O)c1ccc(Sc2ccc(C)cc2)c(NC(C)=O)c1	54*	-31	-7	-12	-1
COc1cc(OC)c2c(C)cc(=O)oc2c1C(CCN1CCOCC1)c1ccc2c(c1)OCO2 (stereo not drawn)	25	-18	1	-22	0
CCOC(=O)CNC(=O)c1ccc2c(c1)OCCO2	-3	-7	-2	-3	0
CC(C)C(=O)N(c1cc2sc(=O)oc2c2ccccc12)S(=O)(=O)c1cccs1	-12	-7	?	75*	1
SMILES	D2 antagonist	D2 PAM-1	D2 ag-1	D2 PAM-2	D2 ag-2
CCN(C(=O)c1cc2c(s1)-c1c(C)cccc1OC2)c1ccccc1F	.	18	.	.	0
Cc1ccc(C2c3c(oc4ccccc4c3=O)C(=O)N2c2nnc(C)s2)cc1 (stereo not drawn)	.	-11	.	.	1
COc1ccc(S(=O)(=O)N(CC(=O)Nc2ccc3c(c2)OCO3)c2ccc(C)cc2)cc1	.	-10	.	.	-1
O=C(CCn1nnnc1CN1CCOCC1)N1CCC(c2ccccc2F)C1 (stereo not drawn)	-3	-5	-4	-15	0
O=[N+]([O-])c1cccc(-c2nnc(C34CC5CC(CC(C5)C3)C4)o2)c1	-7	-6	-3	-6	0
O=C(O)c1ccc2noc(-c3ccccc3)c2c1	-11	1	3	-4	0
Cc1nc2c(-c3ccccc3)cnn2c(N2CCOCC2)c1C	31*	-9	-3	-2	0
CCn1c(=O)c(C(=O)NNC(=O)c2ccccc2F)c(O)c2ccccc21	21	-9	3	-5	48*
